± gives the standard deviation. In all, about 8,200 sequences were measured (“pre-steady-state target cleavage rate”: median about 0.024, highest 2% from about 1.3 on). The full list was thinned out, with the highest values kept by preference.

This experiment deals with MIWI (PIWIL1) piRISC loaded with L1MC piRNA (30 nt). Nature of the experiment: pre-steady-state target cleavage rate (min^-1); MIWI and MILI are mouse PIWI proteins and EfPiwi is from a freshwater sponge; tags in brackets are library labels; higher = faster piRNA-guided slicing of the target. The note with it: guide: L1MC piRNA 5'p-UAACUAAAUACUAUGCAAGCUGUAGGUCCU
The protocol: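 Cleave-'n-Seq: a library of target RNAs (target site embedded in constant flanks, ACAGCATTCCGCGTTAGTGATATCCG... 5' flank; DNA-blocked outside the site) at 0.1 nM was incubated with 1 nM active mouse MILI or MIWI piRISC (synthetic 5'-monophosphorylated piRNA guide) with or without 500 nM mouse GTSF1 at 33 °C for 1 min to 16 h. Uncleaved targets were sequenced and normalised to non-target controls, and the pooled three trials were fitted to a burst-and-steady-state model to give the pre-steady-state cleavage rate (min^-1; k3 is constrained to at most 1e-4). Sequence is the target site only; target names encode pairing extent (gX:gY) and contiguous / 1-mismatch / 2-mismatch / bulge geometry. Fits with R² ≤ 0 are excluded.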

[1] abbreviates: auxiliary factor: 500 nM mouse GTSF1.
Setting [2] is: auxiliary factor: none (no GTSF1).

For the sequence UCCUGGAACAGCUUGCAUAGUAUUUAGUAA, the “pre-steady-state target cleavage rate” value was 0.685 ± 0.046 under setting [1] and 0.0337 ± 0.0083 under setting [2].
The matching figures for UGGACCUACAGCUUGCAUAGUAUUUAGUCA: 0.934 ± 0.05 and 0.0559 ± 0.011.
The matching figures for UCCUGCUACAGCUUGCAUAGUAUAUUGUUA: 0.377 ± 0.037 and 0.0123 ± 0.0026.
Turning to AGGACCUACAGCUUGCAUAUUAUUUAGUUA, the “pre-steady-state target cleavage rate” value came to 1.23 ± 0.074 under setting [1] and 0.0773 ± 0.017 under setting [2].
As to UCCUGGAUCAGCUUGCAUAGUAUUUUGAUA, the “pre-steady-state target cleavage rate” value under setting [1] turned out to be 0.17 ± 0.032 and the “pre-steady-state target cleavage rate” value under setting [2] came to 0.0123 ± 0.004.
As to “UCCUGGAUGUCGAUGCAUAGUAUUUAGUUA [g2:g17:cont:t1A]”, under setting [1], the “pre-steady-state target cleavage rate” value was 0.0169 ± 0.005.
Still for that read-out and setting: the figure for AGGACCUACAGGUUCCAUAGUAUUUAGUUA is 0.659 ± 0.17.
On to UCGACCUUACAGCUUGCAUAGUAUUUAGUUA, for which the “pre-steady-state target cleavage rate” value reads like this: under setting [1], 1.47 ± 0.057; under setting [2], 0.091 ± 0.02.
The matching figures for UCCUGCUACAGCUUGGAAAGUAUUUAGUUA: 0.903 ± 0.053 and 0.00754 ± 0.0024.
The matching figures for AGGUCCUACAGCUUGCAAAGUAUUUAGUUA: 1.35 ± 0.043 and 0.0532 ± 0.01.
For UCGACCUACAGCUUGCAUAGUAUUUAGUAA the same measures were 1.15 ± 0.061 and 0.0683 ± 0.014.
On to UCCUGGAACAGCAUGCAUAGUAUUUAGUAA, for which the “pre-steady-state target cleavage rate” value under setting [1] was 0.695 ± 0.061 and the “pre-steady-state target cleavage rate” value under setting [2] worked out at 0.0107 ± 0.0026.
For the sequence UCCUCUCUACAGCUUGCAUAGUAUUUAGUUA, the “pre-steady-state target cleavage rate” value reads like this: under setting [1], 0.797 ± 0.038; under setting [2], 0.0529 ± 0.0081.
On to UGGACCUACAGCUGUGCAUAGUAUUUAGUUA, for which the “pre-steady-state target cleavage rate” value by setting is: under setting [1], 1.28 ± 0.11; under setting [2], 0.0389 ± 0.0098.
As for AGGACCUACAGCUUGCAUAGUAUAUUCAAA, the “pre-steady-state target cleavage rate” value under setting [1] came out at 0.419 ± 0.072.
Consider UCGACCUACAGCUUGGAUAGUAUUUAGAAA, for which the “pre-steady-state target cleavage rate” value reads like this: under setting [1], 0.372 ± 0.044; under setting [2], 0.00679 ± 0.002.
For AGGACCUACAGCUUCAUAGUAUUUAGUUA the same measures were 1.11 ± 0.053 and 0.0309 ± 0.0073.
For UCCUCCUACUGCUUGCUUAGUAUUUAGUUA the same measures were 1.06 ± 0.04 and 0.03 ± 0.0053.
On to UCGACCUACUGCUUGCAUACUAUUUAGUUA, for which the “pre-steady-state target cleavage rate” value under setting [1] was 0.345 ± 0.014 and the “pre-steady-state target cleavage rate” value under setting [2] is 0.0294 ± 0.0065.
The matching figures for UCGACCUACAGUCUUGCAUAGUAUUUAGUUA: 1.16 ± 0.063 and 0.0611 ± 0.012.
The matching figures for UCCUCCUGCAGCUUGCAUAGUAUUUAGUUA: 1.1 ± 0.053 and 0.0513 ± 0.0088.
In the case of UCCUGGAUGUCCUUGCAGAGUAUUUAGUUA, the “pre-steady-state target cleavage rate” value under setting [2] turned out to be 0.00314 ± 0.002.
For UCCACCUACAGCUUGCAUAGUUUUUUCAAA, the “pre-steady-state target cleavage rate” value under setting [1] is 0.144 ± 0.028.
On to UCCAACCUACAGCUUGCAUAGUAUUUAGUUA, for which the “pre-steady-state target cleavage rate” value is 1.05 ± 0.037 under setting [1] and 0.055 ± 0.0073 under setting [2].
For UCCUGGAUGUCGAACGAUAGUAUUUAGUUUA, under setting [1], the “pre-steady-state target cleavage rate” value was below 0.0001.
AGGACCUAGUGCUUGCAUAGUAUUUAGUAA: the “pre-steady-state target cleavage rate” value was 0.457 ± 0.051 under setting [1] and 0.0314 ± 0.0063 under setting [2].
For UCCACCUAGAGCUUGCAUAGUUUUUAGUUA the same measures were 0.22 ± 0.03 and 0.0119 ± 0.0015.
Take UCCUCCUUCAGCUUGCAAAGUAUUUAGUUA: the “pre-steady-state target cleavage rate” value turned out to be 1.16 ± 0.041 under setting [1] and 0.0323 ± 0.0072 under setting [2].
For UCCUGGAACAGCUUGCAUAGUAUUUAAGUUA the same measures were 0.549 ± 0.034 and 0.0597 ± 0.014.
In the case of UCCAGCUACAGCUUGCAUAGUUUUUAGUUA, the “pre-steady-state target cleavage rate” value turned out to be 0.253 ± 0.026 under setting [1] and 0.0203 ± 0.0032 under setting [2].
For AGGACGAACAGCUUGCAUAGUAUUUACAAA, the “pre-steady-state target cleavage rate” value was 0.245 ± 0.037 under setting [1] and 0.00641 ± 0.0027 under setting [2].
UCCUGCUUCAGCUAGCAUAGUAUUUAGUUA: the “pre-steady-state target cleavage rate” value is, setting by setting: under setting [1], 1.32 ± 0.056; under setting [2], 0.0109 ± 0.0042.
For UCGUCCUACAGCUUGCAUAGUAUUUAGUAA the same measures were 0.82 ± 0.037 and 0.0372 ± 0.0076.
Regarding UCCUCCAACAGCUUGCAUAGUAUUUAGUAA, the “pre-steady-state target cleavage rate” value under setting [1] is 0.675 ± 0.03 and the “pre-steady-state target cleavage rate” value under setting [2] stood at 0.0256 ± 0.0063.
With UGGACCUACAGCAUCCAUAGUAUUUAGUUA, the “pre-steady-state target cleavage rate” value runs as follows: under setting [1], 0.102 ± 0.017; under setting [2], 0.00273 ± 0.002.
The matching figures for UCCUGCUACAGCUCGCAUAGUAUUUAGUUA: 1.14 ± 0.062 and 0.0391 ± 0.0067.
For UCCUGGAACAGCUUGCAAUGUAUUUAGUAA the same measures were 0.146 ± 0.018 and 0.00598 ± 0.003.
On to UCCUGGAACAGCUUGCAUUGUAAUUAGUUA, for which the “pre-steady-state target cleavage rate” value was determined as 0.375 ± 0.032 under setting [1] and 0.018 ± 0.006 under setting [2].
On to AGGUCCUACAGCUUGCAUAGUAUUUAGUUA, for which the “pre-steady-state target cleavage rate” value under setting [1] turned out to be 1.43 ± 0.054 and the “pre-steady-state target cleavage rate” value under setting [2] stood at 0.111 ± 0.019.
Consider UCCUCCUACAGCUUGCAAAGUAUUUACAAA, for which the “pre-steady-state target cleavage rate” value came out at 0.267 ± 0.036 under setting [1] and 0.00344 ± 0.0031 under setting [2].
Take UCCUCGAUCAGCUUGCAUAGUAUUUAGUUA: the “pre-steady-state target cleavage rate” value reads like this: under setting [1], 1.58 ± 0.056; under setting [2], 0.0718 ± 0.013.
For UCUACCUACAGCUUGCAUAGUAUUUAGUUA the same measures were 1.4 ± 0.043 and 0.0731 ± 0.013.
The matching figures for AGGACCUUCAGCUUGCAUAGUAUUUAGUUA: 1.32 ± 0.056 and 0.0842 ± 0.013.
Take UCGACCUACAGCUUCGCAUAGUAUUUAGUUA: the “pre-steady-state target cleavage rate” value by setting is: under setting [1], 1.33 ± 0.07; under setting [2], 0.0168 ± 0.004.
For AGACCUACAGCUUGCAUAGUAUUUAGUUA the same measures were 1.46 ± 0.052 and 0.0902 ± 0.017.
For AGGACCUACAGCUUGGAUAGUAUUUAGUUA the same measures were 1.67 ± 0.052 and 0.0813 ± 0.013.
The matching figures for AGGACCUACAGCUUGGAUAGUAUUAAGUUA: 0.722 ± 0.072 and 0.0226 ± 0.004.
For the sequence AGGACGUACAGCUUGCUUAGUAUUUAGUUA, the “pre-steady-state target cleavage rate” value by setting is: under setting [1], 1.31 ± 0.055; under setting [2], 0.0487 ± 0.0095.
The matching figures for UCCUGGAACAGCUUGGAUAGUAUUUUGUUA: 0.745 ± 0.075 and 0.0289 ± 0.0047.
The matching figures for UCCUGGAACAUGCUUGCAUAGUAUUUAGUUA: 0.696 ± 0.028 and 0.0566 ± 0.011.
Take UCGACCUACACCUUGCAUAGUAUUUAGUUA: the “pre-steady-state target cleavage rate” value is, setting by setting: under setting [1], 1.15 ± 0.046; under setting [2], 0.0525 ± 0.008.
Turning to UCCUCCCUACAGCUUGCAUAGUAUUUAGUUA, the “pre-steady-state target cleavage rate” value by setting is: under setting [1], 1.09 ± 0.038; under setting [2], 0.075 ± 0.016.
UCCACCAACAGCUUGGAUAGUAUUUAGUUA: the “pre-steady-state target cleavage rate” value by setting is: under setting [1], 1.36 ± 0.056; under setting [2], 0.0553 ± 0.01.
The matching figures for UCCACGUACAGCUUGCAAAGUAUUUAGUUA: 1.19 ± 0.054 and 0.0439 ± 0.009.
For AGGACCUACAGUUGCAUAGUAUUUAGUUA the same measures were 0.988 ± 0.07 and 0.0102 ± 0.0034.
Take AGGACCUAGAGCUUGCAUAGUUUUUAGUUA: the “pre-steady-state target cleavage rate” value by setting is: under setting [1], 0.343 ± 0.023; under setting [2], 0.0238 ± 0.0061.
For the sequence UCCACCUACAGCUUACAUAGUAUUUAGUUA, the “pre-steady-state target cleavage rate” value under setting [1] turned out to be 0.753 ± 0.034 and the “pre-steady-state target cleavage rate” value under setting [2] stood at 0.0222 ± 0.0039.
Regarding UCGACCUACAGCUUGCAUAGUUAAUUCAAA, under setting [1], the “pre-steady-state target cleavage rate” value was found to be 0.538 ± 0.15.
Take UCCACCUACAGCUUGCAUAGUUUUUACUUA: the “pre-steady-state target cleavage rate” value was determined as 0.173 ± 0.03 under setting [1] and 0.0106 ± 0.0026 under setting [2].
As to UCCUGCUACAGCAUGCAUAGUAUUUAGUUA, the “pre-steady-state target cleavage rate” value came to 1.21 ± 0.086 under setting [1] and 0.0207 ± 0.0053 under setting [2].
UGGACGUUCAGCUUGCAUAGUAUUUAGUUA: the “pre-steady-state target cleavage rate” value under setting [1] was determined as 1.37 ± 0.052 and the “pre-steady-state target cleavage rate” value under setting [2] came out at 0.0691 ± 0.012.
The matching figures for UCCUCCUACAGCAUGCAUAGUAUUUAGUUA: 1.2 ± 0.051 and 0.0219 ± 0.0048.

Values taken from the supplement of paper PMC10338343.
